From PubChem BioAssay (NCATS) come the findings set out here.

Results filed as inconclusive are left out. Calls of active or inactive are those of the source. The call rests on the fitted dose curve; in most records, active means well fitted inhibition curve with a large enough effect; inconclusive means small, poorly fitted or top-dose-only effect; inactive means flat fitted curve, though single readings scatter.
On the % scale 0 is the no-effect control and ±100 the full control effect.

This test deals with Phospholipid hydroperoxide glutathione peroxidase GPX4 (Homo sapiens) (UniProt P36969). Description: Primary qHTS Assay for Inhibitors of Recombinant Selenoprotein Glutathione Peroxidase 4 (GPX4) (AID 1845192). Further: nearly all actives have a fitted effect of over 65% in size. The note with it: recombinant GPX4, GR-coupled NADPH fluorescence, 15 min; series mostly up to 50 µM; activity change, negative = inhibition: at the top concentration. In a few lines: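 NADPH consumption, followed by fluorescence at 340/450 nm between 0 and 15 min, reports GPX4 activity via coupled glutathione reductase (100 nM). Enzyme 200 nM was pre-exposed to compound 30 min; 0.5 mM cumene hydroperoxide and 1 mM GSH served as substrates.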
Phospholipid hydroperoxide glutathione peroxidase GPX4 (Homo sapiens), sequence (P36969 whole entry, looked up): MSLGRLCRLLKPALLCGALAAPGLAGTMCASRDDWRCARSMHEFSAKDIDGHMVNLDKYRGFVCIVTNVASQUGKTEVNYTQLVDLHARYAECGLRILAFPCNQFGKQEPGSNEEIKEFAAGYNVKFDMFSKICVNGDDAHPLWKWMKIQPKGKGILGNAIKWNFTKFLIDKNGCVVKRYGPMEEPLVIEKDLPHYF
For `CCOc1ccc(Cc2cc([C@@H]3O[C@H](CO)[C@@H](O)[C@H](O)[C@H]3O)ccc2Cl)cc1`, the Potency result was “inactive”. As for `COC(=O)[C@H]1[C@@H](O)[C@@]2(O)c3c(OC)cc(O[C@@H]4O[C@@H]([C@@H](O)CO)CO[C@H]4OC)cc3O[C@@]2(c2ccc(OC)cc2)[C@@H]1c1ccccc1`, the “activity change, negative = inhibition” value was -4.74% (inactive). Same read-out and setting: for `O=C(NCc1ccc(S(=O)(=O)c2cccc(C(F)(F)F)c2)cc1)c1cnc2[nH]ncc2c1` the value was 4.61% (inactive); for `COC[C@@H](c1ccc(C(F)(F)F)cc1)N1CCN(C2(C)CCN(C(=O)c3c(C)ncnc3C)CC2)C[C@@H]1C`, -2% (inactive); for `Cc1c(F)cccc1NC(=O)Nc1ccc(Cl)c(S(=O)(=O)[C@H]2CCCNC2)c1O`, -19.5% (inactive). In the case of `CCNC(=O)Nc1ccc(Oc2ncnc(N)c2/C=N/OC)cc1Cl`, the outcome was inactive.

As for `COc1cccc(-c2c(C)n(Cc3c(F)cccc3C(F)(F)F)c(=O)n(C[C@H](NCCCC(=O)O)c3ccccc3)c2=O)c1F`, the Potency result was “inactive”. Consider `C=CC(=O)N1CCC(CNc2ncnc(N)c2-c2ccc(Oc3ccccc3)cc2)CC1`, for which the “activity change, negative = inhibition” value is 0.53% (inactive). Same read-out and setting: for `O=C1CC[C@H](N2Cc3c(OCc4ccc(CN5CCOCC5)cc4)cccc3C2=O)C(=O)N1` the value was 3.67% (inactive). Turning to `C[C@@H]1C(=O)OC2[C@H](O)[C@]34[C@H]5C[C@@H](C(C)(C)C)[C@]36[C@@H](OC(=O)[C@@H]6O)O[C@@]4(C(=O)O5)[C@]21O` (some centres not stated), the outcome was inactive.

As to `O=C(Nc1nccs1)C(c1cc(F)ccc1O)N1Cc2ccccc2C1=O` (configuration not stated), the “activity change, negative = inhibition” value is -16.3% (inactive).

With `C=CC(=O)N1CCC[C@H](n2c(=O)n(-c3ccc(Oc4ccccc4)cc3)c3c(N)ncnc32)C1`, the “activity change, negative = inhibition” value is -23.1% (inactive).
